Laboratory results from the supplement of paper PMC10849652.
Targets with a hit are over-represented here; the source holds about 7,900 in all. About 0.6% of all pairs of compound and target were hits.

How the values were obtained:
Assay in all cases: log2 fold change, soluble protein after heating vs DMSO (PISA); higher = thermal stabilisation; K562 cells, 10 uM, 30 min; active = over 0.2 and 3.5 SD of the protein, either way, in both replicates (recomputed)
erlotinib = compound: C#Cc1cccc(Nc2ncnc3cc(OCCOC)c(OCCOC)cc23)c1 [erlotinib]
Outline: (§1)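 K562 cells at 2×10^6 cells/mL were exposed to 10 μM compound for 30 min, then aliquots were heated for 3 min across 48°C-58°C, pooled, and extracted in PBS containing 0.5% NP-40 at 4°C. The supernatant after 21,000xg for 90 min was taken as soluble protein and measured by TMTpro 16plex LC-MS/MS with channel sums equalised. Thermal stability is reported relative to control samples, with values from duplicates. Fold changes are given on a log2 scale.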

[1] = compound: C/C(=N\NC(=O)C1=CC(=CC=C1)S(=O)(=O)N2CCOCC2)/C3=C(C=CC(=C3)Cl)O
Outline: as §1

[2] = compound: C1=CC(=C(C=C1Cl)C2=NC3=NC=CN=C3C(=N2)NC4=CC=NC=C4)F
Outline: as §1

[3] = compound: C1=CC(=CC=C1C2=NC3=C(N2)C=C(C=C3)C(=O)N)OC4=CC=C(C=C4)Cl
Outline: as §1

[4] = compound: C1=CC2=C(C=CC(=C2)/C=C\3/C(=O)NC(=NCC4=CC=CS4)S3)N=C1
Outline: as §1

[5] = compound: C1=CC2=NC=CN=C2C=C1/C=C/3\C(=O)NC(=O)S3
Outline: as §1

[6] = compound: C1=CC=C(C=C1)C2=NC(=C(N2)C3=CC=NC=C3)C4=CC(=C(C=C4)Cl)O
Outline: as §1

[7] = compound: C1=CC=C2C(=C1)C3=NNC4=CC=CC(=C43)C2=O
Outline: as §1

[8] = compound: C1CCN(C1)C(=O)NC2=CC=CC(=C2)NC3=NC=C(C(=N3)NCCC4=CN=CN4)Br
Outline: as §1

[9] = compound: C1CN(CCC1(CC2=CC=C(C=C2)Cl)N)C3=NC=NC4=C3C=CN4
Outline: as §1

IRAK-1-4 Inhibitor I = compound: C1COCCN1CCN2C3=CC=CC=C3N=C2NC(=O)C4=CC(=CC=C4)[N+](=O)[O-] [IRAK-1-4 Inhibitor I]
Outline: as §1

ibrutinib = compound: C=CC(=O)N1CCC[C@@H](n2nc(-c3ccc(Oc4ccccc4)cc3)c3c(N)ncnc32)C1 [ibrutinib]
Outline: as §1

[10] = compound: CC(=O)c1cnc2ccc(-c3cc(Cl)c(O)c(Cl)c3)nc2c1N[C@H]1CC[C@H](CN(C)C)CC1
Outline: as §1

ralimetinib = compound: CC(C)(C)Cn1c(N)nc2ccc(-c3[nH]c(C(C)(C)C)nc3-c3ccc(F)cc3)nc21 [ralimetinib]
Outline: as §1

[11] = compound: CC(C)(O)CC(=O)NCCn1ccc2ncnc(Nc3ccc(Oc4cccc(C(F)(F)F)c4)c(Cl)c3)c21
Outline: as §1

[12] = compound: CC(C)C1=C2N=C(C=C(N2N=C1)NCC3=CC=CC=C3)NCCCCCCN
Outline: as §1

[13] = compound: CC(C)C[C@@H](C=O)NC(=O)[C@H](CC(C)C)NC(=O)[C@H](CC(C)C)NC(=O)OCc1ccccc1
Outline: as §1

pinometostat = compound: CC(C)N(C[C@H]1O[C@@H](n2cnc3c(N)ncnc32)[C@H](O)[C@@H]1O)[C@H]1C[C@@H](CCc2nc3cc(C(C)(C)C)ccc3[nH]2)C1 [pinometostat]
Outline: as §1

[14] = compound: CC1=C(C(CC(=O)N1)C2=CC=C(C=C2)C(F)(F)F)C(=O)NC3=C(C=C4C(=C3)C=NN4)F
Outline: as §1

[15] = compound: CC1=C(C2=C(C=C1)C(=O)C3=CC=CC=C3N2CCCN)C
Outline: as §1

Measured: log2 fold change

EXOC4 (UniProt Q96A65)
inactive: erlotinib 0.131 | [1] 0.159 | [2] 0.044 | [3] -0.071 | [4] 0.09 | [5] 0.033 | [6] -0.036 | [7] -0.018 | [8] -0.02 | [9] -0.083 | IRAK-1-4 Inhibitor I -0.123 | ibrutinib -0.028 | [10] -0.007 | ralimetinib 0.024 | [11] -0.099 | [13] 0.04 | pinometostat 0.143 | [14] 0.035 | [15] -0.01
active: [12] -0.442

EIF2AK3 (UniProt Q9NZJ5)
Sequence of UniProt Q9NZJ5 (Q9NZJ5 whole entry, looked up): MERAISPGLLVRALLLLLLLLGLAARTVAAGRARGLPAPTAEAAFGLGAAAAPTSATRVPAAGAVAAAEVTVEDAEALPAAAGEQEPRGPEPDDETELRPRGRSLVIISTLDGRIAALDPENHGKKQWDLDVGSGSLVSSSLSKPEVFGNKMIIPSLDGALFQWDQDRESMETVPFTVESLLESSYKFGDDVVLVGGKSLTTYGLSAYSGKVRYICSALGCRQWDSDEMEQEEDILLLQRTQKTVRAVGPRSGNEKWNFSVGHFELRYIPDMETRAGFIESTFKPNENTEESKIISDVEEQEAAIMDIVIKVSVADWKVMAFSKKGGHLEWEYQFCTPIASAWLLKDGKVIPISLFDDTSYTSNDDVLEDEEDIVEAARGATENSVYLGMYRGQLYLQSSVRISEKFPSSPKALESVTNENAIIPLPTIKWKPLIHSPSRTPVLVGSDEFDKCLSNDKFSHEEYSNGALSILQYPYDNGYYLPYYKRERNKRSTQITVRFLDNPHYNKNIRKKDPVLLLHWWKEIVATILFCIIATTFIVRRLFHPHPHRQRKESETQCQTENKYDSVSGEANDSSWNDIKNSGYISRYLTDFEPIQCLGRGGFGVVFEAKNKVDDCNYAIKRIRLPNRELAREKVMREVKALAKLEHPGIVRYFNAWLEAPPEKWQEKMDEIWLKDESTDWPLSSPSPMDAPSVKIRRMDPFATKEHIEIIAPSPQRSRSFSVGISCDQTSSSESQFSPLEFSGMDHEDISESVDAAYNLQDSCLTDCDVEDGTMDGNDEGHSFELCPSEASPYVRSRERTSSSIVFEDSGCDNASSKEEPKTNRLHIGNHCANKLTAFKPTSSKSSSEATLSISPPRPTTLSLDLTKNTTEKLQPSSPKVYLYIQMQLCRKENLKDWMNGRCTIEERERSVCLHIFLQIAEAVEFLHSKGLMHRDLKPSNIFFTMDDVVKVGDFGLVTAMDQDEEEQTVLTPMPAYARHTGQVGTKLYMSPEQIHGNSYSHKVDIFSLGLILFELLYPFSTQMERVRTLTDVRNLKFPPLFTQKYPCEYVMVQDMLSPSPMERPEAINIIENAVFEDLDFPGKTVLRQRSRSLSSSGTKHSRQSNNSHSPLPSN
inactive: erlotinib 0.056 | [1] 0.022 | [2] 0.091 | [3] -0.222 | [4] 0.421 | [5] -0.311 | [7] -0.016 | [8] 0.148 | [9] 0.075 | IRAK-1-4 Inhibitor I -0.136 | ibrutinib 0.13 | [10] -0.369 | [11] -0.322 | [12] 0.011 | pinometostat -0.048 | [14] -0.106 | [15] 0.032

CYB561A3 isoform 2 (UniProt Q8NBI2)
inactive: erlotinib -0.021 | [1] -0.016 | [3] 0.02 | [4] -0.005 | [5] 0.114 | [6] 0.043 | [7] -0.034 | [8] -0.01 | [9] 0.069 | IRAK-1-4 Inhibitor I 0.024 | ibrutinib 0.014 | [10] 0.033 | ralimetinib -0.026 | [12] -0.164 | [13] -0.019 | pinometostat -0.054 | [14] -0.069 | [15] -0.027

ELOVL5 isoform 2 (UniProt Q9NYP7)
Sequence of UniProt Q9NYP7 (Q9NYP7 whole entry, looked up): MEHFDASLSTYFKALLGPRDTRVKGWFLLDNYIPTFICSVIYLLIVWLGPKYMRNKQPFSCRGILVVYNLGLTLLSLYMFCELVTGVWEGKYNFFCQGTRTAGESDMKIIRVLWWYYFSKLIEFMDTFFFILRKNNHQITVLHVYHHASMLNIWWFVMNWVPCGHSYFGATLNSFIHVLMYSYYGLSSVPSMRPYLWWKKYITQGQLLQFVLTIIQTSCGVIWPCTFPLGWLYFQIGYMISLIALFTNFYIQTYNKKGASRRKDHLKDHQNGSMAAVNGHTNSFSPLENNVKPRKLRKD
inactive: erlotinib 0.03 | [1] 0.117 | [2] -0.087 | [3] -0.005 | [4] 0.084 | [5] 0.122 | [6] 0.068 | [7] -0.068 | [8] 0.031 | [9] 0.008 | ibrutinib -0.075 | [10] -0.032 | ralimetinib -0.058 | [11] -0.272 | [12] -0.348 | [13] -0.05 | [14] -0.027 | [15] 0.002

ESS2 (UniProt Q96DF8)
inactive: erlotinib -0.057 | [1] -0.05 | [2] -0.013 | [3] 0.046 | [4] -0.083 | [5] 0.04 | [6] -0.055 | [7] -0.071 | [8] -0.008 | [9] 0.096 | IRAK-1-4 Inhibitor I 0.032 | ibrutinib 0.025 | [10] 0.031 | ralimetinib -0.009 | [11] 0.013 | [12] 0.002 | [13] 0.136 | pinometostat 0.056 | [14] 0.099 | [15] -0.021

ESYT1 isoform 2 (UniProt Q9BSJ8)
active: [12] -0.321
inactive: erlotinib 0.039 | [1] 0.081 | [2] -0.016 | [3] -0.05 | [4] 0.035 | [5] -0.069 | [6] -0.042 | [7] 0.043 | [8] -0.11 | [9] -0.092 | IRAK-1-4 Inhibitor I -0.126 | ibrutinib -0.046 | [10] -0.048 | ralimetinib 0 | [11] -0.075 | [13] 0.053 | pinometostat 0.152 | [14] -0.018 | [15] 0.031

EEF1B2 (UniProt P24534)
Sequence of UniProt P24534 (P24534 whole entry, looked up): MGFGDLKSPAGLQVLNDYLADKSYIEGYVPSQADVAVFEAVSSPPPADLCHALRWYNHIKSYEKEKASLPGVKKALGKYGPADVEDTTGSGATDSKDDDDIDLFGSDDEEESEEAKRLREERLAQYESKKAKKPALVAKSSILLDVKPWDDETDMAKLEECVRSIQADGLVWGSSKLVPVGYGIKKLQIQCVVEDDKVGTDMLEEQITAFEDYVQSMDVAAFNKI
inactive: erlotinib -0.006 | [1] 0.033 | [2] -0.028 | [3] -0.058 | [4] 0.008 | [5] -0.036 | [6] 0.027 | [7] 0.02 | [8] 0.064 | [9] -0.058 | IRAK-1-4 Inhibitor I -0.01 | ibrutinib -0.054 | [10] 0.009 | ralimetinib 0.003 | [11] 0.011 | [12] -0.069 | [13] 0.04 | pinometostat 0.001 | [14] -0.027 | [15] 0.047

EIF3J isoform 2 (UniProt O75822)
Sequence of UniProt O75822 (O75822 whole entry, looked up): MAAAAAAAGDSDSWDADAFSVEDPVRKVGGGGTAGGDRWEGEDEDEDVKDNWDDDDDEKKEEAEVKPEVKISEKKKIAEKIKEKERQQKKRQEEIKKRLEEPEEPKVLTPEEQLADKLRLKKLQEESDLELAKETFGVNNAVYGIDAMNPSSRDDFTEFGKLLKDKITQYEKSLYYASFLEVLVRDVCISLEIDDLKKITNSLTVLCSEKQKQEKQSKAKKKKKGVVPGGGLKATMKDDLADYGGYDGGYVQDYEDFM
inactive: erlotinib 0.094 | [1] -0.093 | [2] 0.029 | [3] 0.005 | [4] 0.14 | [5] -0.042 | [7] -0.138 | [8] 0.143 | [9] 0 | IRAK-1-4 Inhibitor I 0.052 | ibrutinib 0.014 | [10] -0.071 | [11] -0.05 | [12] 0.036 | pinometostat -0.018 | [14] 0.046 | [15] 0.107

ELAC1 (UniProt Q9H777)
Sequence of UniProt Q9H777 (Q9H777 whole entry, looked up): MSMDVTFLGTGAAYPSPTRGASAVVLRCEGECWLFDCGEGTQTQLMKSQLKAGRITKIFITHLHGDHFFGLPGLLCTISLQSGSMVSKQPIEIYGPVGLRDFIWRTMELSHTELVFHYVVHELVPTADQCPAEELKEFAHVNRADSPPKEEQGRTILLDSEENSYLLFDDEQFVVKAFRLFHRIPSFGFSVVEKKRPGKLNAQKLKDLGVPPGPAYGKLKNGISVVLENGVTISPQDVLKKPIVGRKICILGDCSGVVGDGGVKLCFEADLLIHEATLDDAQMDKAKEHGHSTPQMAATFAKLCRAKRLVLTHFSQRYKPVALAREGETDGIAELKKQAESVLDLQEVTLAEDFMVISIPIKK
inactive: erlotinib 0.035 | [1] -0.068 | [2] 0.04 | [3] -0.061 | [4] 0.041 | [7] -0.021 | IRAK-1-4 Inhibitor I 0.028 | [10] 0.027 | [11] 0.027 | [12] 0.116 | pinometostat -0.129 | [14] -0.01

DTNBP1 (UniProt Q96EV8)
Sequence of UniProt Q96EV8 (Q96EV8 whole entry, looked up): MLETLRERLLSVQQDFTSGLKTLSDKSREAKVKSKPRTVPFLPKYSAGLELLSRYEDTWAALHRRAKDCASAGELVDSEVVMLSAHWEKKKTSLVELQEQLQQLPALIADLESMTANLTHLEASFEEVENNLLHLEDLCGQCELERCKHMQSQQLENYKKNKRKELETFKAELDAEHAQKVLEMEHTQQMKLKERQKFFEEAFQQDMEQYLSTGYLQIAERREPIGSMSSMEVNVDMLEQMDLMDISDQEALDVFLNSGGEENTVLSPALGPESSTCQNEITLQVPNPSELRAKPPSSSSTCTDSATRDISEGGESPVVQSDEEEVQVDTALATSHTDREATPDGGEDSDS
inactive: erlotinib 0.016 | [1] 0.028 | [2] 0.038 | [3] 0.03 | [4] 0.028 | [5] -0.038 | [6] -0.043 | [7] -0.043 | [8] -0.009 | [9] 0.002 | IRAK-1-4 Inhibitor I 0.069 | ibrutinib -0.025 | [10] 0.038 | ralimetinib -0.136 | [11] -0.058 | [12] -0.009 | [13] -0.029 | pinometostat -0.044 | [14] -0.01 | [15] 0.092

DYNC1I2 isoform 2 (UniProt Q13409)
Sequence of UniProt Q13409 (Q13409 whole entry, looked up): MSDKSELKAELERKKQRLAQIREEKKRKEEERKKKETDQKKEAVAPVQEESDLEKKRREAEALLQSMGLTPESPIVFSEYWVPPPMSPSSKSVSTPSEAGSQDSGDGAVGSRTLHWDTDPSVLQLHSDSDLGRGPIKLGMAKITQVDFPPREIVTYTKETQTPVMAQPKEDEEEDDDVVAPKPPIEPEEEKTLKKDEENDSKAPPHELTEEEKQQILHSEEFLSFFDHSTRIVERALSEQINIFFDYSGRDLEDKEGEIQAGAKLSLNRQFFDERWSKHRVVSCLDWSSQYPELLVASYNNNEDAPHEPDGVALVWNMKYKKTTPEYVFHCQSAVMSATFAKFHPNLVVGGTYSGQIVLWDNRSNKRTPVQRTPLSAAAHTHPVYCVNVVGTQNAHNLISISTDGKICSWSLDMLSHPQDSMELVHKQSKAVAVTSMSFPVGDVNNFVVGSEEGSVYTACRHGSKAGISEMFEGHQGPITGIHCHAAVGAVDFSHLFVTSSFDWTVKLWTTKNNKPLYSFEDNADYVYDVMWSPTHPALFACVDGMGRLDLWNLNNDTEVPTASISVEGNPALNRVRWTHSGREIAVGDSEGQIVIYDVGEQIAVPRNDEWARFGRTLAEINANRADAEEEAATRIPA
inactive: erlotinib 0.018 | [1] 0.155 | [2] 0.057 | [3] -0.056 | [4] -0.202 | [5] -0.013 | [6] 0.17 | [7] 0.057 | [8] -0.062 | [9] 0.029 | IRAK-1-4 Inhibitor I 0.012 | ibrutinib 0.126 | [10] 0.106 | ralimetinib 0.055 | [11] -0.133 | [12] -0.105 | [13] 0.154 | pinometostat 0.023 | [15] -0.05

DSN1 (UniProt Q9H410)
inactive: erlotinib 0.07 | [1] 0.042 | [2] -0.002 | [3] 0.024 | [4] -0.019 | [5] -0.009 | [6] -0.018 | [7] 0.006 | [8] 0.004 | [9] -0.091 | IRAK-1-4 Inhibitor I -0.143 | ibrutinib -0.038 | [10] -0.041 | ralimetinib -0.131 | [11] -0.055 | [12] -0.106 | [13] 0.004 | pinometostat -0.037 | [14] -0.036 | [15] -0.045

DNM2 isoform 4 (UniProt P50570)
inactive: erlotinib 0.042 | [2] 0.084 | [3] -0.128 | [5] 0.261 | [6] -0.008 | IRAK-1-4 Inhibitor I 0.019 | ibrutinib -0.074 | ralimetinib 0.005 | [11] -0.101 | [12] -0.047 | [13] -0.04 | pinometostat -0.063 | [14] 0.007

EIF4G3 isoform 3 (UniProt O43432)
inactive: erlotinib 0.047 | [1] 0.01 | [3] -0.083 | [4] 0.041 | [5] -0.046 | [6] -0.028 | [7] 0.071 | [8] -0.049 | [9] -0.125 | IRAK-1-4 Inhibitor I 0.012 | ibrutinib 0 | [10] -0.074 | ralimetinib -0.003 | [12] -0.079 | [13] 0.017 | pinometostat 0.079 | [14] -0.227 | [15] 0.03

DNAL1 (UniProt Q4LDG9)
Sequence of UniProt Q4LDG9 (Q4LDG9 whole entry, looked up): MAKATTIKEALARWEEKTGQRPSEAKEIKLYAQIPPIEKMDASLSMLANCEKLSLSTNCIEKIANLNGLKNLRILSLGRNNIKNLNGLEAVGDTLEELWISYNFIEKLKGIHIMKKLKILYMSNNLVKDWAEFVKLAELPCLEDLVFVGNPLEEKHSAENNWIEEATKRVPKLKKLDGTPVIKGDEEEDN
inactive: [1] -0.034 | [2] 0.053 | [4] -0.07 | [6] -0.113 | [7] 0.091 | IRAK-1-4 Inhibitor I 0.012 | ibrutinib -0.082 | [10] 0.042 | ralimetinib 0.042 | [11] 0.183 | [13] 0.007 | pinometostat 0.093
active: [5] -0.654

DLK1 (UniProt P80370)
inactive: [2] 0.028 | IRAK-1-4 Inhibitor I 0.023 | [11] -0.034 | pinometostat 0.099

DCAF4 (UniProt Q8WV16)
inactive: [2] 0.009 | [6] -0.15 | ralimetinib -0.026 | [11] -0.019 | [13] -0.042 | [14] 0.043

EDRF1 (UniProt Q3B7T1)
Sequence of UniProt Q3B7T1 (Q3B7T1 whole entry, looked up): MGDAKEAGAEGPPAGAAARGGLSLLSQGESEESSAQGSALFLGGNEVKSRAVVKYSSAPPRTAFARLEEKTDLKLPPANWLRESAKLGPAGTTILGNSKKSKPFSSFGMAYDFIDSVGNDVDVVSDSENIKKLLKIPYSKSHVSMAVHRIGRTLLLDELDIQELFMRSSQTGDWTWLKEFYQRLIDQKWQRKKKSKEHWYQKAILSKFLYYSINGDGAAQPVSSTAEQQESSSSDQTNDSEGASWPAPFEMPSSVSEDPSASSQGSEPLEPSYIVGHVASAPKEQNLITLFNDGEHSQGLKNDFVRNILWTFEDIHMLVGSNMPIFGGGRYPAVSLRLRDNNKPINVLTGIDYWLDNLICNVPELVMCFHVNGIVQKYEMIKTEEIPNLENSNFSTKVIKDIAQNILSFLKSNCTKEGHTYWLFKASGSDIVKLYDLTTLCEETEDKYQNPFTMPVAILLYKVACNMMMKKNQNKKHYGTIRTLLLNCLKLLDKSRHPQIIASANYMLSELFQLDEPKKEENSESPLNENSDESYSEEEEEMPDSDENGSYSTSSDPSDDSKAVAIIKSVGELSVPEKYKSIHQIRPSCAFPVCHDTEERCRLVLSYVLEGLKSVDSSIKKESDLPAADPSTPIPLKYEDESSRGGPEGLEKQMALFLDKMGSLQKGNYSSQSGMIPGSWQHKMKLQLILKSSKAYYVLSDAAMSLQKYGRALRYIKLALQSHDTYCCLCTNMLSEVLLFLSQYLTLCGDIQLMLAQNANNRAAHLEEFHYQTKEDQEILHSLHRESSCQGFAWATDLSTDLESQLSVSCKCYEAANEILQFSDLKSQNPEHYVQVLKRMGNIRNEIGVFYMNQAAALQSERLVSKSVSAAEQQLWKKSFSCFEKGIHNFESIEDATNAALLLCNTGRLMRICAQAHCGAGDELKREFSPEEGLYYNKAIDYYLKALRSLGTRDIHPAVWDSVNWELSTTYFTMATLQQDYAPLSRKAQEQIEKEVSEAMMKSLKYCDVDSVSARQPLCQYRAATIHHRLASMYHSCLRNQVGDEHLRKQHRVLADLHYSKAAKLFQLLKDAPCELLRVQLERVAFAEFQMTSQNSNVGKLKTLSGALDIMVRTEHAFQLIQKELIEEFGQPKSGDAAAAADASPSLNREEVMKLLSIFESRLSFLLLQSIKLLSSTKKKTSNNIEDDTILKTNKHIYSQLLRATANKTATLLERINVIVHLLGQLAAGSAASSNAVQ
inactive: erlotinib 0.066 | [2] -0.038 | [3] -0.119 | [5] -0.017 | [6] -0.033 | ibrutinib 0.068 | ralimetinib 0.04 | [11] 0.048 | [12] 0.004 | [13] 0.066

FAM241A (UniProt Q8N8J7)
Sequence of UniProt Q8N8J7 (Q8N8J7 whole entry, looked up): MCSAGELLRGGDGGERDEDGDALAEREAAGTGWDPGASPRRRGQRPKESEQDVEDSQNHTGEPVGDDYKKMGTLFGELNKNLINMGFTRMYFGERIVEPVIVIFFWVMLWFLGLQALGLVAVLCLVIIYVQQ
inactive: erlotinib -0.012 | [1] -0.005 | [3] 0.044 | [4] -0.076 | [5] 0.043 | [6] -0.014 | [7] 0.012 | [8] 0.016 | [9] 0.045 | IRAK-1-4 Inhibitor I 0.011 | ibrutinib -0.094 | [10] 0.063 | ralimetinib -0.019 | [12] -0.008 | [13] 0.004 | pinometostat -0.029 | [14] 0.059 | [15] -0.008
